Compound: CC(C)c1cccc(C(C)C)c1N1C(=O)c2ccc(O)cc2C1=O
Assay: reporter fold induction vs vehicle; higher = higher reporter activity
In short: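 Multiplexed cellular biosensor reporter system with cis response-element and trans nuclear-receptor transcription factor reporter constructs (48 cis, 25 trans) and homogeneous detection, tested in ToxCast Phase II at 8 concentrations (0.091–200 µM). Reporter activity is given as fold induction relative to vehicle control. Replicates were averaged where present.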

Target	reporter fold induction (0.091 µM)	reporter fold induction (0.274 µM)	reporter fold induction (0.823 µM)	reporter fold induction (2.469 µM)	reporter fold induction (7.407 µM)	reporter fold induction (22.22 µM)	reporter fold induction (66.67 µM)	reporter fold induction (200 µM)
AP_2_CIS	1.04	1	1	1.05	1.01	0.908	0.965	0.898
NRF1_CIS	1.01	0.997	1.04	1.01	0.978	0.868	1.02	1.44
Pax6_CIS	1	1.01	1.02	1.1	0.964	1.1	1.49	2.44
ISRE_CIS	1.23	0.874	1.04	0.962	0.9	0.883	0.605	0.362
GATA_CIS	1	0.993	0.983	1.05	0.98	0.902	1.07	0.842
NRF2_ARE_CIS	1.19	1.1	0.995	0.886	1.15	1.48	2.47	0.886
PPARa_TRANS	1.19	1.13	0.988	0.988	0.912	0.775	0.936	0.812
ERa_TRANS	1.72	2.62	4.32	5.19	4.48	4.97	2.96	1.06
M_61_TRANS	0.964	1.01	0.995	1.01	1.01	1	0.996	0.992
Sox_CIS	0.965	1.03	1.03	1.04	0.984	1.19	1.19	2.17
ERRg_TRANS	1.02	1.11	1.14	1.02	0.941	1.07	0.845	0.391
CMV_CIS	0.996	0.94	1	0.92	1.02	1.41	1.73	1.11
M_19_CIS	1.01	1.01	0.978	1.01	0.961	0.953	1.05	0.776
IR1_CIS	1.07	0.953	1.02	1.01	1.08	0.864	0.788	0.644
M_32_CIS	1.02	0.981	1	1.02	0.972	0.978	1.12	1.02
VDR_TRANS	1.07	1.13	1.1	1.39	1.07	1.41	1.2	1.54
GLI_CIS	1.04	0.925	1	1.04	0.914	0.833	1.19	2.1
THRa1_TRANS	1.06	1.01	1.07	1.3	0.83	0.993	1.35	0.658
GR_TRANS	0.906	1.07	1.06	1.18	0.95	1.13	1.24	1.38

Target	reporter fold induction (0.091 µM)	reporter fold induction (0.274 µM)	reporter fold induction (0.823 µM)	reporter fold induction (2.469 µM)	reporter fold induction (7.407 µM)	reporter fold induction (22.22 µM)	reporter fold induction (66.67 µM)	reporter fold induction (200 µM)
RORE_CIS	1.04	1.06	1.06	0.974	1.08	1.15	1.84	1.72
DR5_CIS	0.96	1.09	1.11	0.929	1.98	2.11	1.71	2.04
PPARg_TRANS	1.01	1.06	0.946	0.881	1.19	1.53	1.62	1.47
M_32_TRANS	1.03	0.997	1.07	1.09	1.08	1.08	0.964	1
p53_CIS	1.06	1.04	1.03	0.969	0.996	0.831	1.19	0.456
SREBP_CIS	1.04	0.954	1.01	0.996	1.05	0.976	1.16	1.49
E_Box_CIS	1.04	0.955	1.02	0.967	1.11	0.945	1.06	0.895
PPRE_CIS	1.02	0.905	1.09	0.944	1.08	1.21	2.59	1.68
RXRa_TRANS	0.986	0.983	1.1	0.957	1.09	1.31	1.31	1.84
PXR_TRANS	1.15	2.07	3.25	4.39	3.39	3.71	3.61	1.33
GRE_CIS	0.966	0.951	1.06	1.05	0.999	0.996	1.01	0.888
RORg_TRANS	1.15	1.17	1.17	1.35	1.43	0.891	0.575	0.332
Oct_MLP_CIS	1.09	1.03	1.03	1.01	1.08	1.1	1.77	3.68
PPARd_TRANS	1.05	0.856	0.9	1.11	0.953	1.14	1.27	1.45
HNF4a_TRANS	1.1	1.42	0.883	1.11	1.1	1.07	0.715	0.473
TCF_b_cat_CIS	1.06	0.944	1.13	1.06	0.839	0.671	0.77	0.204
AP_1_CIS	1.01	0.867	0.986	0.984	1.2	1.44	1.7	0.71
Myb_CIS	0.995	0.98	1.02	0.983	0.998	0.979	1.03	1.13
Xbp1_CIS	1.06	0.98	0.93	0.937	1.21	1.13	1.74	4.47
